This is an account of results in article PMC7862700, “An all-to-all approach to the identification of sequence-specific readers for epigenetic DNA modifications on cytosine”.

Experiment in all cases: DAPPL (digital affinity profiling via proximity ligation, sequencing); 10 mM Tris-HCl pH 7.5, 50 mM NaCl, 1 mM DTT, 4% glycerol, room temperature, 30 min; GST-TFs on glutathione beads, 16-mer random dsDNA library, 0.1% formaldehyde crosslink after washing; high values mean tight binding
Conditions in all cases: protein: recombinant; tags: N-terminal GST; dsDNA, one strand shown

For one test, the target named is T1, FLI1 (Homo sapiens, UniProt Q01543 1-452).
T1 sequence: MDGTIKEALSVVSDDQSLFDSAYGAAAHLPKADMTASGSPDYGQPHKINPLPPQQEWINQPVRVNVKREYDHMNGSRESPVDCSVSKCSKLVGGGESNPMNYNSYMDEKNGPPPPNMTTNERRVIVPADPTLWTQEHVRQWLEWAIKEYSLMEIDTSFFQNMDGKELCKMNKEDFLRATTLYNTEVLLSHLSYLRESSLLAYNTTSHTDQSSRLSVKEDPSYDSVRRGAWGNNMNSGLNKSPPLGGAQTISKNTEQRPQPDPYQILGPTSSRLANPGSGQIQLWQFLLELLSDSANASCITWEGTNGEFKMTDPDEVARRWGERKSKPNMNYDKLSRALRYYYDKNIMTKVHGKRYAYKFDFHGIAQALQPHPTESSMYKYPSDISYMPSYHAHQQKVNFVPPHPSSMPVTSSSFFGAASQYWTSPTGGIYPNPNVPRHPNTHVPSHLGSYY
The procedure, abridged:
(§1)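 Binding signal is defined as a hexamer's read frequency for one factor over its frequency for the tag-only sample. To obtain reads, GST-fused human transcription factors were expressed in yeast, captured on glutathione beads, barcoded with DNA and pooled with that sample. Pools met 200 nmole of a 16-mer random double-stranded DNA library in Tris/NaCl/DTT/glycerol buffer for 30 min at room temperature before washing, 0.1% formaldehyde crosslinking, proximity ligation (BsaI/T4 ligase, 1 h, 37 °C), PCR and Illumina NextSeq500 sequencing.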

Another test has as its target T2, ELK1 (Homo sapiens, UniProt P19419 1-428).
T2 sequence: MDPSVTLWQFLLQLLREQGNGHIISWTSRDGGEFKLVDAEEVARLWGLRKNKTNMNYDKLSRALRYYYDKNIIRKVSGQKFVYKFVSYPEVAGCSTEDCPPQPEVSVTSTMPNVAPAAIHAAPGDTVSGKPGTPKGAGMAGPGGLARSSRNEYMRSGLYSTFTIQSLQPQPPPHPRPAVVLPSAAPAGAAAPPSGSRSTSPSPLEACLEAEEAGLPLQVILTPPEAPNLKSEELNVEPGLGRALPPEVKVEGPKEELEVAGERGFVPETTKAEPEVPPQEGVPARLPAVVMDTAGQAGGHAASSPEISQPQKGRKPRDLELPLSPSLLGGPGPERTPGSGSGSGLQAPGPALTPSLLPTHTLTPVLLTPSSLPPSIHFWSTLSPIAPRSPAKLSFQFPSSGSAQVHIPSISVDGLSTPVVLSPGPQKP
The procedure, abridged: as §1

In another test the target is T3, GABPA (Homo sapiens, UniProt Q06546 1-454).
T3 sequence: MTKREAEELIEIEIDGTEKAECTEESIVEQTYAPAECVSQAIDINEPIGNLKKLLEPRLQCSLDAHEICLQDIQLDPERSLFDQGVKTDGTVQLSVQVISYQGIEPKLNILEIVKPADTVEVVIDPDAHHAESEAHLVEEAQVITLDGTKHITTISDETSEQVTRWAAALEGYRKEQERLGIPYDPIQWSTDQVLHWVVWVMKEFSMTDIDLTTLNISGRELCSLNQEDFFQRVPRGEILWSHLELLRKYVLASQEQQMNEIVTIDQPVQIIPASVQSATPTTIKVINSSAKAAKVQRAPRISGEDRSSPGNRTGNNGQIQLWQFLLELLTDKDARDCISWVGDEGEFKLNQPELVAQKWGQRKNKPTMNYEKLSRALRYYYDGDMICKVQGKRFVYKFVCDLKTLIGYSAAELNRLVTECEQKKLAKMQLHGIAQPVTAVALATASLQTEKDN
The procedure, abridged:
as §1

Another test addresses T4, ERG (Homo sapiens, UniProt P11308 1-479).
T4 sequence: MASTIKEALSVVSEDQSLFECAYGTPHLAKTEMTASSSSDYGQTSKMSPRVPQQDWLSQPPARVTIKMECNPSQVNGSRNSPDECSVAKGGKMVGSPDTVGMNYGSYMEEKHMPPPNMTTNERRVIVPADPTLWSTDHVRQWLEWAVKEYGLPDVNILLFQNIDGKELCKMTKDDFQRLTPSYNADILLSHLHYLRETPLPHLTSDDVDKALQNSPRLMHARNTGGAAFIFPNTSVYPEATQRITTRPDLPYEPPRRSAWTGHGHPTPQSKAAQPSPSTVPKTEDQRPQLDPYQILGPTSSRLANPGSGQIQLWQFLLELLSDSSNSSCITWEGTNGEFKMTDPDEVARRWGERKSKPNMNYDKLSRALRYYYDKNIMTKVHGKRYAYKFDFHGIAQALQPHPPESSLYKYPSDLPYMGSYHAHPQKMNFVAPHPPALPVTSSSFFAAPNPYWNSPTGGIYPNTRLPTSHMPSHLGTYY
The procedure, abridged:
as §1

The target in another test is ELF1 (Homo sapiens, UniProt P32519 1-619). The gist of the method: as §1
A further test has as its target T5, EHF (Homo sapiens, UniProt Q9NZC4 1-300).
T5 sequence: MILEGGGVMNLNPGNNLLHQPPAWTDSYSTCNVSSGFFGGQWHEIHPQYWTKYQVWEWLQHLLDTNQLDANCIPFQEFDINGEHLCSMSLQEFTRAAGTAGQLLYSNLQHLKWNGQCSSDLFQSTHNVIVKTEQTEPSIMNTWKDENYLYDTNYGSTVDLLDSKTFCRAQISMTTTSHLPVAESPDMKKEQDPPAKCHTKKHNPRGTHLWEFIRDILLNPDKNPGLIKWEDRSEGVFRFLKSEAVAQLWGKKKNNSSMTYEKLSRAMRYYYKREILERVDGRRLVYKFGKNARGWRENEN
The gist of the method:
as §1

Another test has as its target SPI1 (Homo sapiens, UniProt P17947 1-270). The procedure, abridged: as §1
For a further test, the target named is SPIB (Homo sapiens, UniProt Q01892 1-262). The procedure, abridged:
as §1

A further test has as its target T6, ELK3 (Homo sapiens, UniProt P41970 1-407).
T6 sequence: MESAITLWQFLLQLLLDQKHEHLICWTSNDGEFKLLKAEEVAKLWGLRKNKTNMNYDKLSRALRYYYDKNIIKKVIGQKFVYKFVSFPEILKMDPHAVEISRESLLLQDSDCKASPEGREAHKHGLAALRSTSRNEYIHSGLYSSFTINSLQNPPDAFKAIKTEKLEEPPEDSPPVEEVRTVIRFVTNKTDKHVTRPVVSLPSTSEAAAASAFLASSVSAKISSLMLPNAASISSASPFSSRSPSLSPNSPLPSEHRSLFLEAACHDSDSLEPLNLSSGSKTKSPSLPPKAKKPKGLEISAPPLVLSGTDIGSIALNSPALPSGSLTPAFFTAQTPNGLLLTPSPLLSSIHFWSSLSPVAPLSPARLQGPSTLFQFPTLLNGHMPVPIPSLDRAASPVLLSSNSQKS
The procedure, abridged:
as §1

The target of another test is T7, FEV (Homo sapiens, UniProt Q99581 1-238).
T7 sequence: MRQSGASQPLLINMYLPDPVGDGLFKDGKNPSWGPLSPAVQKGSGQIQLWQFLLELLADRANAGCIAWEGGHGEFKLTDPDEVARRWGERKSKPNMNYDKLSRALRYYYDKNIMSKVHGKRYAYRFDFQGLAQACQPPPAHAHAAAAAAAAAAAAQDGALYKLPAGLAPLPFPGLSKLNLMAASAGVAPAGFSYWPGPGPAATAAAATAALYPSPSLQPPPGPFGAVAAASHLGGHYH
The gist of the method:
as §1

A further test deals with ETV5 (Homo sapiens, UniProt P41161 1-510). The gist of the method: as §1
In the next test the target is T8, SPIC (Homo sapiens, UniProt Q8N5J4 1-248).
T8 sequence: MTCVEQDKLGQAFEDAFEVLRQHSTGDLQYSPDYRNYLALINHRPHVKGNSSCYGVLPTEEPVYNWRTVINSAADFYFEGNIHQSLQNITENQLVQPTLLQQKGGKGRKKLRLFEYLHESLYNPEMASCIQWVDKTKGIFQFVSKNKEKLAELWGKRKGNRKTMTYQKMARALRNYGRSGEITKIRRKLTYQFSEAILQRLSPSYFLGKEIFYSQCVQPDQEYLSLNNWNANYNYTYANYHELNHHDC
The procedure, abridged: as §1

The next test deals with ELF4 (Homo sapiens, UniProt Q99607 1-663). The procedure, abridged:
as §1

In a further test the target is T9, ELK4 (Homo sapiens, UniProt P28324-2 1-405).
T9 sequence: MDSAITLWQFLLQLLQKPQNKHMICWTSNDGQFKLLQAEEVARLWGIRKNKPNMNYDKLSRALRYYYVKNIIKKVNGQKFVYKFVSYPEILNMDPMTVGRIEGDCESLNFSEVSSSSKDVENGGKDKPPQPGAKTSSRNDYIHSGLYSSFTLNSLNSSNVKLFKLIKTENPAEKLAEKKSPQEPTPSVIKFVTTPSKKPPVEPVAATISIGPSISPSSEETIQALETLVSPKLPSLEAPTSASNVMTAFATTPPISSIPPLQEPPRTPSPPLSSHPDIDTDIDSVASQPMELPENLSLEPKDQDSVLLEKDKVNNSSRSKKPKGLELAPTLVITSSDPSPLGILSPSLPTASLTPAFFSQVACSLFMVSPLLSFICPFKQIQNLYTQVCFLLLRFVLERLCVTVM
The gist of the method:
as §1

A further test addresses T10, ETV2 (Homo sapiens, UniProt O00321 1-342).
T10 sequence: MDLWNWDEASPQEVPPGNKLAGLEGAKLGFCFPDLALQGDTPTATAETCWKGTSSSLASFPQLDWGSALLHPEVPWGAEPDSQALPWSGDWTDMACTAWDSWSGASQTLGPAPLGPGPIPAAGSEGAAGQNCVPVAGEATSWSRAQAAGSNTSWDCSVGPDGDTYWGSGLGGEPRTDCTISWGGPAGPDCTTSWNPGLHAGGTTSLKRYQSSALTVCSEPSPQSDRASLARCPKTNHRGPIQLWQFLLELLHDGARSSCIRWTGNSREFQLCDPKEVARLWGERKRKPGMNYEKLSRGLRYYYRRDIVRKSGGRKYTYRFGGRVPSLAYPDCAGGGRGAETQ
The procedure, abridged: as §1

Another test addresses T11, ELF3 (Homo sapiens, UniProt P78545 1-371).
T11 sequence: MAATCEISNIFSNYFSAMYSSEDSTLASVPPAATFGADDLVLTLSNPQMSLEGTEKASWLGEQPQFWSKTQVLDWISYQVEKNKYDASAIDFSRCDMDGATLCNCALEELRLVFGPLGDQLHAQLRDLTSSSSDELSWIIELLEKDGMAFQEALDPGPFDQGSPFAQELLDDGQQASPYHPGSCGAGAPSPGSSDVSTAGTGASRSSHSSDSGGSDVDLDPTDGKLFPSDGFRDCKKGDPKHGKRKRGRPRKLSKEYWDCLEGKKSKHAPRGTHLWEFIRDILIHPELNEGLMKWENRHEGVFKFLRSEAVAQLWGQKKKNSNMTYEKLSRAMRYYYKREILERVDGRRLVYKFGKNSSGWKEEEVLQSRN
The procedure, abridged:
as §1

For another test, the target named is ETV1 (Homo sapiens, UniProt P50549 1-477). The procedure, abridged: as §1
Sequence of ETV1 (P50549 whole entry): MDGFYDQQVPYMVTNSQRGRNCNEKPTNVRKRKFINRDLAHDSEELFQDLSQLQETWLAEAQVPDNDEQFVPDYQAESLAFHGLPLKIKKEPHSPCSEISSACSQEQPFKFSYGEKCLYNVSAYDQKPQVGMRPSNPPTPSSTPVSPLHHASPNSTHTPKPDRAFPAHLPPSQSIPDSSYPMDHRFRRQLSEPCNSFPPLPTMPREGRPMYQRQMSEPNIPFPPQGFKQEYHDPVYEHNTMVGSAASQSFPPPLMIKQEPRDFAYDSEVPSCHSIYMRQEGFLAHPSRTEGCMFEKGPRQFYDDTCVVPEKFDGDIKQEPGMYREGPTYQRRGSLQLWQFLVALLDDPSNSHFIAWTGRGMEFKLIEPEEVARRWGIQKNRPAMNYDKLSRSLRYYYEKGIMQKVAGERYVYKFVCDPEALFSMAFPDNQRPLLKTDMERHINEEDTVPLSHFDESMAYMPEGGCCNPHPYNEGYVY

Sequence of ETV5 (P41161 whole entry): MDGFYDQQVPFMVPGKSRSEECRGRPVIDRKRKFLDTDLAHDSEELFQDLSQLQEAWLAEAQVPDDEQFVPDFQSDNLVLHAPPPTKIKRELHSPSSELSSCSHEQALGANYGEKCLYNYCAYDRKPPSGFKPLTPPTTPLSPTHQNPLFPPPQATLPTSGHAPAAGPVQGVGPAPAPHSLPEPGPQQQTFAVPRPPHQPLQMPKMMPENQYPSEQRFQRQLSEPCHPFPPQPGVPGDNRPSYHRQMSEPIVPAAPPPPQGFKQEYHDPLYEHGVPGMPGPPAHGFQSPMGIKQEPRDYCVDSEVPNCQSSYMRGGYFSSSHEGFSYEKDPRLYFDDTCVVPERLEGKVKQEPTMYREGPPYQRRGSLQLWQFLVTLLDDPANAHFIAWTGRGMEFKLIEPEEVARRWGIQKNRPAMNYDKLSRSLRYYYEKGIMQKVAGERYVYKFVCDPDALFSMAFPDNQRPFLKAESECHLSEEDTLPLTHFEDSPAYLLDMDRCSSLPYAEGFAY
Sequence of ELF4 (Q99607 whole entry): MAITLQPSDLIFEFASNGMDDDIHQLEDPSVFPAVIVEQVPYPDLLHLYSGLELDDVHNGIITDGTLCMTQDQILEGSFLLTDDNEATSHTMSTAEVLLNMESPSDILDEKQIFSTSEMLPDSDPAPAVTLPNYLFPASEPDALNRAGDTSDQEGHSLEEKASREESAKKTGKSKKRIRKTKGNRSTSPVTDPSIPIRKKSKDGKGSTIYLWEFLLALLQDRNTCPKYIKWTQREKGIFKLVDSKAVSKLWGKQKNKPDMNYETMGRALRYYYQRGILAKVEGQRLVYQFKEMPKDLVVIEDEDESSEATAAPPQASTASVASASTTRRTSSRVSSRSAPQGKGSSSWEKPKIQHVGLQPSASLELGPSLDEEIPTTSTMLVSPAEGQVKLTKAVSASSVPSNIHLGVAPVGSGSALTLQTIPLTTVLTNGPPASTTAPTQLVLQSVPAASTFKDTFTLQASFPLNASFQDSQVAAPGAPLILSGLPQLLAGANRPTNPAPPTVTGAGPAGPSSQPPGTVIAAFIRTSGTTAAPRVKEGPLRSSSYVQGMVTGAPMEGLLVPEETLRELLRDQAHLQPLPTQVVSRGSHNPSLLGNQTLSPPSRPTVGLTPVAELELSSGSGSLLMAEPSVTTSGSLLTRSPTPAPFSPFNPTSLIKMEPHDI
Sequence of SPIB (Q01892 whole entry): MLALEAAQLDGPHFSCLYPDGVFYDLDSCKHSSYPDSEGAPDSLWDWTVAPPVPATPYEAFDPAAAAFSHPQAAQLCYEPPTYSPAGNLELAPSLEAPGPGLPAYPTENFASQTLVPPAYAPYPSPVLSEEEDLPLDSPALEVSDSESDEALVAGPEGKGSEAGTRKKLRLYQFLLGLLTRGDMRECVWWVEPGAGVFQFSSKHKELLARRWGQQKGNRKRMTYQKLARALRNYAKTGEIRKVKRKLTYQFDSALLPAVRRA
Sequence of ELF1 (P32519 whole entry): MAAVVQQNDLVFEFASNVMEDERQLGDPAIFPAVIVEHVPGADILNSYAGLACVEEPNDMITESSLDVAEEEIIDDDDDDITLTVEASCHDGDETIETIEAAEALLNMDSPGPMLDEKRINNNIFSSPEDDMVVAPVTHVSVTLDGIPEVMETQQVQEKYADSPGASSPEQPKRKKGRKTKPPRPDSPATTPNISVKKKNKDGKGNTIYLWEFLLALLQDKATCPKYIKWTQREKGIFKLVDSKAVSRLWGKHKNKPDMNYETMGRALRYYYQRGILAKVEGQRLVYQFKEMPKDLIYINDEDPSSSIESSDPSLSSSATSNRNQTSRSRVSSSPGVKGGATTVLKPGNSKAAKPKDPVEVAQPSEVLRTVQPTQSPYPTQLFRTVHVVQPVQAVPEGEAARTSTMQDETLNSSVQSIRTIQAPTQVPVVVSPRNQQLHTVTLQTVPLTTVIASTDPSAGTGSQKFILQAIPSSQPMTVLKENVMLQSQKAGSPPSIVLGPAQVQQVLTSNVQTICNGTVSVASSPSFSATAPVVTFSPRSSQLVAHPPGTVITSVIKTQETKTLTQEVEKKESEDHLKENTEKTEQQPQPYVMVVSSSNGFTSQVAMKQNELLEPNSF

GTGACC: the binding signal was 1.29 fold enrichment (6-mer frequency, TF over GST control) with FLI1; 1.27 fold enrichment (6-mer frequency, TF over GST control) with ELK1; 1.18 fold enrichment (6-mer frequency, TF over GST control) with GABPA; 1.24 fold enrichment (6-mer frequency, TF over GST control) with ERG; 1.25 fold enrichment (6-mer frequency, TF over GST control) with ELF1; 1.36 fold enrichment (6-mer frequency, TF over GST control) with EHF. Moreover, the binding signal in the test with SPI1 was 1.32 fold enrichment (6-mer frequency, TF over GST control); in the test with SPIB, 1.24 fold enrichment (6-mer frequency, TF over GST control); in the test with ELK3, 1.03 fold enrichment (6-mer frequency, TF over GST control); in the test with FEV it was 1.36 fold enrichment (6-mer frequency, TF over GST control); with ETV5, 1.22 fold enrichment (6-mer frequency, TF over GST control); with SPIC, 1.34 fold enrichment (6-mer frequency, TF over GST control). For the same sequence, the binding signal is 1.27 fold enrichment (6-mer frequency, TF over GST control) in the test with ELF4; 1.36 fold enrichment (6-mer frequency, TF over GST control) with ELK4; 1.12 fold enrichment (6-mer frequency, TF over GST control) with ETV2; 1.3 fold enrichment (6-mer frequency, TF over GST control) with ELF3; 1.24 fold enrichment (6-mer frequency, TF over GST control) with ETV1.

With CTGGTC, the binding signal in the test with FLI1 is 1.11 fold enrichment (6-mer frequency, TF over GST control); in the test with ELK1, 1.23 fold enrichment (6-mer frequency, TF over GST control); with GABPA, 1.25 fold enrichment (6-mer frequency, TF over GST control); with ERG it was 1.2 fold enrichment (6-mer frequency, TF over GST control); with ELF1, 1.15 fold enrichment (6-mer frequency, TF over GST control); with EHF, 1.2 fold enrichment (6-mer frequency, TF over GST control). Moreover, the binding signal with SPI1 was 1.13 fold enrichment (6-mer frequency, TF over GST control); with SPIB it was 1.35 fold enrichment (6-mer frequency, TF over GST control); with ELK3 it was 1.09 fold enrichment (6-mer frequency, TF over GST control); with FEV, 1.11 fold enrichment (6-mer frequency, TF over GST control); with ETV5, 1.22 fold enrichment (6-mer frequency, TF over GST control); with SPIC it was 1.2 fold enrichment (6-mer frequency, TF over GST control). The binding signal was 1.16 fold enrichment (6-mer frequency, TF over GST control) with ELF4; 1.19 fold enrichment (6-mer frequency, TF over GST control) with ELK4; 1.27 fold enrichment (6-mer frequency, TF over GST control) in the test with ETV2; 1.05 fold enrichment (6-mer frequency, TF over GST control) with ELF3; 1.07 fold enrichment (6-mer frequency, TF over GST control) with ETV1.
